Test results published in PubChem BioAssay AID687001 (Broad Institute, 2013).
Results with a measured potency or affinity are listed apart. Active and inactive are the calls of the source.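 The calls were made as follows: active = signal-lowering compounds whose fitted half-maximal concentration is at or below twice the top tested dose in every run; inconclusive = runs disagree, flat 30 to 70% inhibition, or poor curve fit; inactive = the rest.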

What follows are compounds tested against Protein S100-A4 (Homo sapiens) (UniProt P26447) (assay: human S100A4 peptide interaction inhibition curves – biochemical, fluorescence polarization, cherry-picked hits, dose response (AID 687001;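 also: 0% = DMSO neutral control wells and -100% = TFP positive control wells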)). Details: FP, S100A4/TAMRA-myosin IIA peptide binding; series mostly up to 11 µM; activity change, negative = inhibition: at the top concentration.
Sequence of Protein S100-A4 (Homo sapiens) (P26447 whole entry, looked up): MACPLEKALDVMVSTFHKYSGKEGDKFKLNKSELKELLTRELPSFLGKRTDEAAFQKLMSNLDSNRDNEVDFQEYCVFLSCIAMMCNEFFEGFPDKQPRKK

Activity change, negative = inhibition, inactive:
CN1c2ccc(-c3cccc(F)c3)cc2[C@H]2[C@H](CCN2C(=O)c2ccccc2F)[C@H]1CO 0.162% [at 10 µM]
O=C(C[C@H]1CC[C@@H]2[C@H](COC[C@@H](O)CN2C(=O)Nc2ccc(F)cc2)O1)NCCc1ccccc1 7.77%
CO[C@H]1CN(C)C(=O)c2ccc(NC(=O)c3ccccc3F)cc2OC[C@H](C)NC[C@@H]1C -1.06%
C[C@@H]1CN([C@@H](C)CO)C(=O)c2cccc(NS(=O)(=O)c3ccc(F)cc3)c2O[C@H]1CN(C)C(=O)NC1CCCCC1 1.57%
COc1cc(OC)cc(C(=O)N2CCCc3ccccc32)c1 -4.36%
O=C1CC(c2ccccc2)NN1 (stereo not given) -3.19%
Cc1cc(C)c(C(=O)COC(=O)CNC(=O)c2ccccc2C)c(C)c1 -0.1%
COc1ccc2c3c([nH]c2c1)[C@H](CO)N(S(C)(=O)=O)CC31CN(CC2CCOCC2)C1 15.9%
C[C@@H]1CCCCO[C@H](CN(C)C(=O)NC2CCCCC2)[C@@H](C)CN([C@@H](C)CO)C(=O)c2cc(NC(=O)Nc3ccc(C(F)(F)F)cc3)ccc2O1 21.9%
Cc1ccc(OC(=O)N(C)C[C@@H]2OCc3cn(nn3)CCCC(=O)N([C@H](C)CO)C[C@H]2C)cc1 -2.38%
